Test [1] in a line: qHTS assay to identify small molecule agonists of the estrogen receptor alpha (ER-alpha) signaling pathway in the presence of an antagonist - cell viability counter screen (AID 1259386).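 Further: series mostly up to about 92 µM; cells exposed to compounds for 22 h at 37 °C before the viability read; nearly all actives have a fitted effect of over 30% in size.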 In a few lines: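 Fluorescent CellTiter-Fluor viability signal from VM7Luc4E2 cells, with the reagent added during the final hour of a 22hr compound exposure at 37C in the presence of 10.0nM ICI-182,780.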

Test [2] concerns the target Progesterone receptor (Homo sapiens) (UniProt P06401). The experiment in a line: qHTS assay to identify small molecule agonists of the progesterone receptor (PR) signaling pathway (AID 1346784; calls by dose curve; further: nearly all actives have a fitted effect of over 30% in size). A digest of the protocol: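 Compounds were tested for PR agonism in HEK 293T cells bearing a beta-lactamase gene under UAS control. Treatment lasted 16 hr at 37C; signal came from fluorescence of a FRET substrate.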

Test [3] can be described thus: qHTS assay to identify small molecule antagonists of the progesterone receptor (PR) signaling pathway - cell viability counter screen (AID 1346798). Further: series mostly up to about 92 µM; nearly all actives have a fitted effect of over 50% in size. A digest of the protocol:
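Following a 4 hr attachment, PR-UAS-bla HEK293T cells in charcoal-stripped FBS medium were exposed to compounds with R5020 for 16 hr; CellTiter-Glo was added and luminescence read after 30 min at room temperature.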

The nature of test [4]: qHTS assay to identify small molecule agonists of the progesterone receptor (PR) signaling pathway - cell viability counter screen (AID 1346799; calls by dose curve; further: nearly all actives have a fitted effect of over 45% in size). In a few lines: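 Here, 3,000 PR-UAS-bla HEK293T cells per well were treated with compounds for 16 hr after a 6 hr preincubation at 37C and 5% CO2; cell viability is the CellTiter-Glo luminescence signal.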
Test [5] is described as follows: qHTS assay to identify small molecule antagonists of the TGF-beta/Smad signaling pathway - cell viability counter screen (AID 1346824). Further: nearly all actives have a fitted effect of over 50% in size. In a few lines:
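SBE-bla HEK 293T cells were plated overnight at 37 C, then given compounds in DMSO plus TGF-beta1 (added as 0.25 ng/mL solution) for 5 hr. After the bla read, CellTiter-Glo was added to the same wells and luminescence read after 30 min at room temperature.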

Test [6] can be described thus: qHTS assay to identify small molecule agonists of the TGF-beta/Smad signaling pathway - cell viability counter screen (AID 1346829). Further: top concentration of the series differs between compounds; nearly all actives have a fitted effect of over 45% in size. A digest of the protocol:
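Compound-treated SBE-bla HEK 293T cells (5 hr, 37 C) were assessed for viability with CellTiter-Glo in parallel with the reporter read.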

Test [7] can be described thus: qHTS assay to identify small molecule agonists of the TGF-beta/Smad signaling pathway (AID 1346859; active means well fitted activation curve with a large enough effect in the signal ratio in the repeat runs, not every such curve was filed as active; the % refers to the signal ratio; further: series mostly up to about 77 µM). A digest of the protocol:
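Each well held 4,000 SBE-bla HEK 293T cells incubated overnight before compound addition; 5 hr later the cleavable FRET substrate went on for 2 hr at room temperature, and fluorescence was read at two emissions.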
(qHTS replaces the single test concentration by a dilution series.)

Test [8] is described as follows: Caspase-3/7 induction in HepG2 cells by small molecules, qHTS assay (AID 1346978). Further: nearly all actives have a fitted effect of over 15% in size. A digest of the protocol: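 Wild-type HepG2 cells (2,000/well) were settled 5 h at 37 C, 5% CO2, then exposed to compounds in DMSO for 17 h. Caspase-3/7 activity was read by luminescence 30 min after adding Caspase-Glo 3/7 reagent at room temperature.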
Test [9] in a line: Caspase-3/7 induction in CHO-K1 cells by small molecules, qHTS cell viability counter screen (AID 1346979). Further: nearly all actives have a fitted effect of over 35% in size. Further: potency means the concentration at half of the fitted maximal effect. A digest of the protocol:
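CellTiter-Fluor viability check, qHTS format: wild-type CHO-K1, 16hr compound treatment, 1hr reagent incubation, fluorescence read.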

Test [10] in a line: Caspase-3/7 induction in HepG2 cells by small molecules, qHTS cell viability counter screen (AID 1346981). Further: series mostly up to about 92 µM; nearly all actives have a fitted effect of over 30% in size. In a few lines:
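Counter screen for cytotoxicity: HepG2 exposed 16 hr to compounds, then CellTiter-Fluor viability signal (fluorescence, 1 hr reagent incubation).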

In test [11] the target is Nuclear receptor subfamily 1 group I member 2 (Rattus norvegicus) (UniProt Q9R1A7). In words: Rat pregnane X receptor (rPXR) activation by small molecules, qHTS assay (AID 1346983). Further: nearly all actives have a fitted effect of over 20% in size. The note with it: rPXR luciferase reporter cells, One-Glo luminescence, 24 h; max activation: stronger effect = higher value. In a few lines: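 Cell-based rPXR luciferase reporter assay, 2,000 cells per well, rested 5hr at 37 C before compound addition in DMSO, then 24 hr at 37 C. One-Glo reagent was added and luminescence read after 30 min at room temperature.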

In test [12] the target is Cytochrome P450 2D6 (Homo sapiens) (UniProt P10635). In words: Cytochrome P450 Family 2 Subfamily D Member 6 (CYP2D6) small molecule antagonists: luciferase reporter qHTS assay (AID 1671196). Further: nearly all actives have a fitted effect of over 50% in size. Further: potency means the concentration at half of the fitted maximal effect. A digest of the protocol:
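Inhibition of CYP2D6 was gauged by loss of luminescence, since light produced tracks the luciferin generated from a proluciferin substrate. A 10 min room-temperature preincubation preceded 1 h NADPH-supported turnover.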
(In a reporter assay the amount or activity of a reporter protein is the signal.)

Test [13] deals with Progesterone receptor (Homo sapiens) (UniProt P06401). The experiment in a line: qHTS assay to identify small molecule antagonists of the progesterone receptor (PR) signaling pathway (AID 1346795; active means well fitted inhibition curve with a large enough effect in the signal ratio in the repeat runs, not every such curve was filed as active; the % refers to the signal ratio). In a few lines: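 In HEK293T cells bearing the PR-UAS-bla reporter, compound effects on promegestone-driven (1 nM) beta-lactamase expression are assessed after 16 hr using a fluorescent FRET substrate incubated 2 hr at room temperature.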

A short description of test [14]: Human pregnane X receptor (PXR) small molecule agonists, qHTS cell viability counter screen (AID 1346977). Further: nearly all actives have a fitted effect of over 50% in size. In a few lines:
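Tox21 qHTS format; PXR-Luc HepG2, 2,000/well, charcoal-stripped FBS 5%. Cpd exposure 24hr. Read: CellTiter-Fluor fluorescence, multiplexed with luciferase.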

The nature of test [15]: Caspase-3/7 induction in CHO-K1 cells by small molecules, qHTS assay (AID 1346980). Further: nearly all actives have a fitted effect of over 15% in size. In a few lines: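 Wild-type cells were seeded at 1,500 per well and settled 5 hr at 37 C, 5% CO2, then exposed to DMSO-dissolved compounds for 17 hr. Caspase-Glo 3/7 reagent was added, and luminescence was read after 30min at room temperature.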
Test [16] addresses Nuclear receptor subfamily 1 group I member 2 (Homo sapiens) (UniProt O75469). In words: CYP3A4 induction through human pregnane X receptor (PXR) by small molecules, qHTS assay (AID 1346984). Further: nearly all actives have a fitted effect of over 40% in size. In a few lines: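 DPX-2 reporter cells; 24h cpd, 37C; Luciferin-IPA 3uM final x3h; One-Glo 30 min RT; lumi read.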
Test [17] has the same target. The experiment in a line: Human pregnane X receptor (PXR) activation by small molecules, qHTS assay (AID 1346985). Further: nearly all actives have a fitted effect of over 40% in size. In a few lines: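 DPX-2 cells (HepG2 co-transfected with a PXR response element and a CYP3A4-promoter luciferase construct) were seeded at 2,000 per well, rested 5 hr at 37C, then exposed to DMSO-dissolved compounds for 24 hr. Activation was read as luciferase luminescence.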

Test [18] concerns the target Thyrotropin-releasing hormone receptor (Homo sapiens) (UniProt P34981). The experiment in a line: qHTS assay to identify small molecule antagonists of the thyrotropin-releasing hormone receptor (TRHR) signaling pathway (AID 1346877; active means well fitted inhibition curve with a large enough effect in the repeat runs, not every such curve was filed as active; further: series mostly up to about 51 µM). A digest of the protocol: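 In this cell-based calcium flux format, HEK293 cells expressing TRHR received test compound for 5 min before the agonist TRH (1 nM final). Dye loading lasted 2 h at 37 °C.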

The target is the same in test [19]. The experiment in a line: qHTS assay to identify small molecule agonists of the thyrotropin-releasing hormone receptor (TRHR) signaling pathway (AID 1346891; calls by dose curve; further: series mostly up to about 58 µM). In a few lines: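 Screening of agonists relied on calcium signalling in HEK293 cells expressing human TRHR: dye loading 2 h at 37 °C preceded compound addition and a 3-min fluorescence time course.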
Test [20] addresses Nuclear receptor subfamily 1 group I member 2 (Homo sapiens) (UniProt O75469). In words: Human pregnane X receptor (PXR) small molecule agonists, qHTS assay (AID 1346982). Further: nearly all actives have a fitted effect of over 35% in size. Further: potency means the concentration at half of the fitted maximal effect. A digest of the protocol: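 Luminescence (ONE-Glo, 30 min RT) after 24 hr compound exposure of PXR-Luc HepG2 cells; cells rested 5 hr post-plating in 5% charcoal-stripped FBS medium.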

Molecules are shown by their SMILES. Values without a mark were called inactive. Records with an inconclusive call do not appear. Active and inactive are the calls of the source. Unless noted, the call rests on the fitted dose curve; in most records, active means well fitted curve in the direction sought with a large enough effect in the repeat runs; inconclusive means weak or mixed curves; inactive means no such curve, though single readings can be large; an effect the other way counts as inactive or inconclusive.
On the % scale 0 is the no-effect control and ±100 the full control effect.

Sequence of Nuclear receptor subfamily 1 group I member 2 (Homo sapiens) (O75469 whole entry, looked up): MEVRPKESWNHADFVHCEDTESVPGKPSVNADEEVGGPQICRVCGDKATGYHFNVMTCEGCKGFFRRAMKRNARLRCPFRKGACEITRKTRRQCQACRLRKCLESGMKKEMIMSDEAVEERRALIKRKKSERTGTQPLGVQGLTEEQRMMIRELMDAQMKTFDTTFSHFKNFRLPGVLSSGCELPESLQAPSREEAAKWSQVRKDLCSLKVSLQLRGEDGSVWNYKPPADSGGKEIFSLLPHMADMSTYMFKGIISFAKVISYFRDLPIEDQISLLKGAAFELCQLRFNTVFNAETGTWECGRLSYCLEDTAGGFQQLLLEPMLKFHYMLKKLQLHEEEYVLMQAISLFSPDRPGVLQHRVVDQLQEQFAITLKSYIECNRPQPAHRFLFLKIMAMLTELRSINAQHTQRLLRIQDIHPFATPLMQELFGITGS
Sequence of Progesterone receptor (Homo sapiens) (P06401 whole entry, looked up): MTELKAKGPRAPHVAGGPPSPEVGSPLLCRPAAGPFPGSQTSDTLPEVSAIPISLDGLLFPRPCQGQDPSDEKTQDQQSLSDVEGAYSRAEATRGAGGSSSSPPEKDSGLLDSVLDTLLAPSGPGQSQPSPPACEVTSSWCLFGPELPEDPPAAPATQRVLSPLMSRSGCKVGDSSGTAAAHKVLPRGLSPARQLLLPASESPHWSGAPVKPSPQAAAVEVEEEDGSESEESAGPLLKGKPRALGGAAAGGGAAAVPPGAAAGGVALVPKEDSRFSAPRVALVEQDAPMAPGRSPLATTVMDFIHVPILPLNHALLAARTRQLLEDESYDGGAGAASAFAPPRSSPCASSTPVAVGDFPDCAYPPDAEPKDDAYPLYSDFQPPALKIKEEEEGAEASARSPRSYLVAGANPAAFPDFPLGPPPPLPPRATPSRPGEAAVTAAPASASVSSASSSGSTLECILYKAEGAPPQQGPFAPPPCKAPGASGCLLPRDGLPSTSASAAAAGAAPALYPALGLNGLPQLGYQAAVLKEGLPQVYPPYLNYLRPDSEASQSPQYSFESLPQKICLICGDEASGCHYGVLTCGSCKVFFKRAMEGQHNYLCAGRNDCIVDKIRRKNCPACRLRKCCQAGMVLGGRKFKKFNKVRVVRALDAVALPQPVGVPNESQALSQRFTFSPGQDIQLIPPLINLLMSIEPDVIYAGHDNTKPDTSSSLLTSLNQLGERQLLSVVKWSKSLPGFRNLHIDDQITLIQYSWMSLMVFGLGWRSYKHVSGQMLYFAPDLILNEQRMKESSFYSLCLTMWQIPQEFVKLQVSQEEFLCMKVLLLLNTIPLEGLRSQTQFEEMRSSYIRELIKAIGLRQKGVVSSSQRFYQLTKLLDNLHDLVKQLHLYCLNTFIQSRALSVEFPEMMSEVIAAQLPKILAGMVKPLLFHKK
Sequence of Cytochrome P450 2D6 (Homo sapiens) (P10635 whole entry, looked up): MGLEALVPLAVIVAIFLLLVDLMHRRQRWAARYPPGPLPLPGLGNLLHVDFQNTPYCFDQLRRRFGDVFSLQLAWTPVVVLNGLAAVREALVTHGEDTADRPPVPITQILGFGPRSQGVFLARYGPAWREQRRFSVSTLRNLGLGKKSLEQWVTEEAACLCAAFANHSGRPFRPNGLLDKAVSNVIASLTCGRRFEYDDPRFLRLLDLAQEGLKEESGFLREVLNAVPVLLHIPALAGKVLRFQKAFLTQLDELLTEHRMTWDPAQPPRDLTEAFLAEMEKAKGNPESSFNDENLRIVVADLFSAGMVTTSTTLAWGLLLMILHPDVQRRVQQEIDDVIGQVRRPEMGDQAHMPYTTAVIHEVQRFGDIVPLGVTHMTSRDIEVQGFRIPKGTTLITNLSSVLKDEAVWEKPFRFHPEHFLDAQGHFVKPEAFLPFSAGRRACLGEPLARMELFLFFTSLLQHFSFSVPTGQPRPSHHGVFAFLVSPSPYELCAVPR
Sequence of Thyrotropin-releasing hormone receptor (Homo sapiens) (P34981 whole entry, looked up): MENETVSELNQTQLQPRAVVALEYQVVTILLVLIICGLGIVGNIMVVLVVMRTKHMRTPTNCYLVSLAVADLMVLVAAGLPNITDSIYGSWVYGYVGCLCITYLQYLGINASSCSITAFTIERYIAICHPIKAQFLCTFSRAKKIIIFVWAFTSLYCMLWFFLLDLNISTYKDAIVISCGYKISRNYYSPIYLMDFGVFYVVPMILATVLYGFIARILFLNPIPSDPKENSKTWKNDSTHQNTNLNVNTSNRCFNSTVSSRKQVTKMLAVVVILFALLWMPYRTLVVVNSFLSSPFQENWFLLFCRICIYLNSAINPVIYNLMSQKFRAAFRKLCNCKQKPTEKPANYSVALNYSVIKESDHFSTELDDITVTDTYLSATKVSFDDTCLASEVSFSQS
Sequence of Nuclear receptor subfamily 1 group I member 2 (Rattus norvegicus) (Q9R1A7 whole entry, looked up): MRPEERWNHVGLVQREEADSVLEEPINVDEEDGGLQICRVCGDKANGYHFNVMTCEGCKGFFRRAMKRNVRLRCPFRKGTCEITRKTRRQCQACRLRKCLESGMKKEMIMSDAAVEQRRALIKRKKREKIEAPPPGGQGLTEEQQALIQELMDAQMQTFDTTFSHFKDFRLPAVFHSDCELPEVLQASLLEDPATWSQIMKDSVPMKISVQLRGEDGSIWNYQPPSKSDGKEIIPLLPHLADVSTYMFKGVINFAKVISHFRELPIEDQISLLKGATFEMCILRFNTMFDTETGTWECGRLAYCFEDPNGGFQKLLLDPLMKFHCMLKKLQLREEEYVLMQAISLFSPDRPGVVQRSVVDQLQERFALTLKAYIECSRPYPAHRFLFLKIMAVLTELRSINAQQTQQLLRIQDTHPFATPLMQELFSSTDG

With `C#C[C@]1(O)CC[C@H]2[C@@H]3CCc4cc(OC5CCCC5)ccc4[C@H]3CC[C@@]21C`, the Potency result in test [1], in test [2], in test [3], in test [4], in test [5] and in test [7] was “inactive” each time. The Potency entry in test [8], in [10] and in test [12] was “inactive” in each case. In addition, the outcome in [6] was inactive. Also, the Potency in test [9] was 29.8 µM (active). The max activation in test [11] is -3.04%.

In the case of `O=C1C(O)=C(O)C(=O)C(O)=C1O`, the Potency entry in [1], in [2], in [13], in [5], in [7] and in [14] was “inactive” in each case. Besides, the Potency entry in test [8], in [9], in test [15], in test [10], in test [16] and in test [17] was “inactive” throughout. Besides, the Potency entry in test [12] was “inactive”. In [6], the compound was classed as inactive. In addition, in test [11], the max activation was -2.91%.

`C[N+]1(C)CCC(OC(=O)C(O)(c2ccccc2)C2CCCC2)C1` (stereo not given): the Potency result in test [1], in test [2], in test [3], in test [4], in test [5] and in [7] was “inactive” throughout. Moreover, the Potency result in test [19], in test [14], in test [8], in test [9], in [15] and in test [10] was “inactive” throughout. Besides, the result in [18] was inactive.

`O=C(O)c1ccc(-n2nc(-c3ccccc3O)nc2-c2ccccc2O)cc1`: the Potency entry in test [1], in test [2], in test [3], in test [4], in [5] and in [7] was “inactive” throughout. The Potency entry in test [19], in [14], in test [8], in test [15], in [10] and in test [20] was “inactive” throughout. In addition, the Potency entry in test [12] was “inactive”. Further, the compound was classed as inactive in test [6] and in [18]. Also, in [9], the Potency was 18.8 µM (active).

Turning to `CC(C)(O)c1ccc(CNC(=O)c2cccnc2Oc2ccc(F)cc2)cc1`, the Potency entry in test [1], in test [2], in [13], in test [5], in test [7] and in test [14] was “inactive” throughout. The Potency entry in [9], in test [15], in [10] and in test [12] was “inactive” throughout. The compound was classed as inactive in test [6].

In the case of `CC1=CC[C@H](C(C)C)C=C1`, the Potency result in test [1], in test [2], in test [3], in [4], in test [5] and in test [7] was “inactive” each time. Also, the Potency result in test [14], in [8], in [15] and in test [10] was “inactive” throughout. Also, in [6], the outcome was inactive. For the same compound, the values for the Potency in test [20] and in [12] were 27.3 µM (active) and 56.4 µM (active), respectively.

`CCCC(=O)Nc1ccc(O)c(C(C)=O)c1`: the Potency entry in [1], in test [2], in test [3], in test [4], in test [5] and in [7] was “inactive” in each case. The Potency result in test [19], in [8], in test [9], in test [15], in test [10] and in test [20] was “inactive” in each case. Also, the Potency result in [12] was “inactive”. Further, the result in test [6] and in test [18] was inactive.

For the origin of these results see PubChem BioAssay (Tox21).
